Assay in all cases: DAPPL (digital affinity profiling via proximity ligation, sequencing); 10 mM Tris-HCl pH 7.5, 50 mM NaCl, 1 mM DTT, 4% glycerol, room temperature, 30 min; GST-TFs on glutathione beads, 16-mer random dsDNA library, 0.1% formaldehyde crosslink after washing; high values mean tight binding
Holding throughout (conditions): protein: recombinant; tags: N-terminal GST; dsDNA, one strand shown

One assay has as its target T1, ERF (Homo sapiens, UniProt P50548 1-548).
T1 sequence: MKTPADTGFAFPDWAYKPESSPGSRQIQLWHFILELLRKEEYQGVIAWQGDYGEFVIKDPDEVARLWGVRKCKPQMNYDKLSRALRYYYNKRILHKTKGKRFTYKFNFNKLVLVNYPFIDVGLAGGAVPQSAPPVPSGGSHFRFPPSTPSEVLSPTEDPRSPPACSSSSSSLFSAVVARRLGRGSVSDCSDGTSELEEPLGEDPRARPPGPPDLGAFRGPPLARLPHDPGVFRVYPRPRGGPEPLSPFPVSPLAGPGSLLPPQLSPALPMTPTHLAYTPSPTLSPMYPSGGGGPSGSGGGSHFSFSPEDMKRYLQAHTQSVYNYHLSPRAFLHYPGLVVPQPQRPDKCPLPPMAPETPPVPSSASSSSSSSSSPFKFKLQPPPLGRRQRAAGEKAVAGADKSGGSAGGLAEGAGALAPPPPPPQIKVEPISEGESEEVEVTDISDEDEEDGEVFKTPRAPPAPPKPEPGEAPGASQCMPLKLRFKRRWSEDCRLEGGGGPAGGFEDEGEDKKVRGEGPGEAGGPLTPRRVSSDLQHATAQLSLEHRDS
An outline of the steps: (§1)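 A tag-only sample was pooled with DNA-barcoded human transcription factors that had been expressed in yeast as GST fusions and captured on glutathione beads. The pools were incubated for 30 min at room temperature with 200 nmole of a random double-stranded 16-mer DNA library in Tris/NaCl/DTT/glycerol buffer, then washed, crosslinked with 0.1% formaldehyde, proximity-ligated (BsaI/T4 ligase, 1 h, 37 °C), PCR-amplified and sequenced on an Illumina NextSeq500. Binding signal is each hexamer's read frequency for a factor divided by its frequency for the tag-only sample.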

A further assay deals with T2, ETV3L (Homo sapiens, UniProt Q6ZN32 1-361).
T2 sequence: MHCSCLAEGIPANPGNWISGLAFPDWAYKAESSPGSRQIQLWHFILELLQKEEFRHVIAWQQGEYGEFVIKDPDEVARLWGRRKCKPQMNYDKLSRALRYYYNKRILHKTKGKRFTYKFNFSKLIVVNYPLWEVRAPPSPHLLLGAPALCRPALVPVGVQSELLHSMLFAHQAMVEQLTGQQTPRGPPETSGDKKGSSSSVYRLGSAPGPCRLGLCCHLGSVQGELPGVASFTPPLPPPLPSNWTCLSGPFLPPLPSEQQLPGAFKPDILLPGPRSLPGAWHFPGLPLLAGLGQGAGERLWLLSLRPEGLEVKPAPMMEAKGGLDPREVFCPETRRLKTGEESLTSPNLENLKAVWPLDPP
An outline of the steps: as §1

The target in another assay is T3, ETS2 (Homo sapiens, UniProt P15036 1-469).
T3 sequence: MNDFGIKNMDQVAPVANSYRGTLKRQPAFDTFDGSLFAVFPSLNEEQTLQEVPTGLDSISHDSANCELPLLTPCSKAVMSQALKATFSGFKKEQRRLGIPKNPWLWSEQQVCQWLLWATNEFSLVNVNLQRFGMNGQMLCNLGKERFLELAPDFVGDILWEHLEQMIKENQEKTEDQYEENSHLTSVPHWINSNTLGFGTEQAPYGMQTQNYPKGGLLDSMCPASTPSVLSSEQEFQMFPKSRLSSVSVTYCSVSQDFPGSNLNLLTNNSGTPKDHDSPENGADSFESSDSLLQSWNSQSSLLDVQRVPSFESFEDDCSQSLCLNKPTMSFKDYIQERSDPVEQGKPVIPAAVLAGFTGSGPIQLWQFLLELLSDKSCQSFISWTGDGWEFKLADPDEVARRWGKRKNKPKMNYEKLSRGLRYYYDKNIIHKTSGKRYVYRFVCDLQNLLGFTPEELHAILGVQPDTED
An outline of the steps:
as §1

The target of another assay is T4, SPDEF (Homo sapiens, UniProt O95238 1-335).
T4 sequence: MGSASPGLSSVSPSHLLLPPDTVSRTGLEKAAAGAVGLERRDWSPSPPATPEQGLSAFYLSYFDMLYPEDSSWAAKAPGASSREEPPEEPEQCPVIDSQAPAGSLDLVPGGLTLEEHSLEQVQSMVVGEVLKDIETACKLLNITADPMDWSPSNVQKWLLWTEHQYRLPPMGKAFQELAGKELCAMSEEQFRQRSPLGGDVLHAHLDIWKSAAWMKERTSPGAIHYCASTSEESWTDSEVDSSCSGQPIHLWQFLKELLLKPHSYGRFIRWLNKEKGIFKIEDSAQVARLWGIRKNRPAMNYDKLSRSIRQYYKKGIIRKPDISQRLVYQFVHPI
The method, boiled down:
as §1

The target of a further assay is T5, ETV7 (Homo sapiens, UniProt Q9Y603 1-341).
T5 sequence: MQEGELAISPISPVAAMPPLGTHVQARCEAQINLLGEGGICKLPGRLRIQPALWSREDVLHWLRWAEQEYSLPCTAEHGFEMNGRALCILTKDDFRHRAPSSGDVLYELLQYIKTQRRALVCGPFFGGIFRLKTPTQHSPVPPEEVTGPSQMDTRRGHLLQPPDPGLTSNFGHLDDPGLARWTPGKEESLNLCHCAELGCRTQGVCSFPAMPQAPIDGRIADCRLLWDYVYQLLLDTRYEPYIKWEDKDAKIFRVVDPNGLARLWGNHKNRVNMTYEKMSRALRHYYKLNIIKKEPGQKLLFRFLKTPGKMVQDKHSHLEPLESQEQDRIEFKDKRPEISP
The method, boiled down:
as §1

For another assay, the target named is T6, ELF5 (Homo sapiens, UniProt Q9UKW6-2 1-255).
T6 sequence: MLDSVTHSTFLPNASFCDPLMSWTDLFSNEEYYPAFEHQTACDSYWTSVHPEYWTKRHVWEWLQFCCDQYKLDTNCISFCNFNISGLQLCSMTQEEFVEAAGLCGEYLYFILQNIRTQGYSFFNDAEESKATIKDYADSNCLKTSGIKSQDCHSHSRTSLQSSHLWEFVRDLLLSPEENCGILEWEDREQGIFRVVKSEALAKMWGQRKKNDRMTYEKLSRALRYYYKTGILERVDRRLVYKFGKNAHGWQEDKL
An outline of the steps:
as §1

The target in the next assay is T7, ETV3 (Homo sapiens, UniProt P41162-2 1-143).
T7 sequence: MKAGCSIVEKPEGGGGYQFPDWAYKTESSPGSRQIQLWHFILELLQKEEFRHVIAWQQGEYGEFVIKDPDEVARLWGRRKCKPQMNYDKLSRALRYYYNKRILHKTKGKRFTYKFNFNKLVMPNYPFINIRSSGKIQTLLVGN
An outline of the steps: as §1

Another assay deals with ETV6 (Homo sapiens, UniProt P41212 1-452). The method, boiled down:
as §1

ETV6, sequence (P41212 whole entry): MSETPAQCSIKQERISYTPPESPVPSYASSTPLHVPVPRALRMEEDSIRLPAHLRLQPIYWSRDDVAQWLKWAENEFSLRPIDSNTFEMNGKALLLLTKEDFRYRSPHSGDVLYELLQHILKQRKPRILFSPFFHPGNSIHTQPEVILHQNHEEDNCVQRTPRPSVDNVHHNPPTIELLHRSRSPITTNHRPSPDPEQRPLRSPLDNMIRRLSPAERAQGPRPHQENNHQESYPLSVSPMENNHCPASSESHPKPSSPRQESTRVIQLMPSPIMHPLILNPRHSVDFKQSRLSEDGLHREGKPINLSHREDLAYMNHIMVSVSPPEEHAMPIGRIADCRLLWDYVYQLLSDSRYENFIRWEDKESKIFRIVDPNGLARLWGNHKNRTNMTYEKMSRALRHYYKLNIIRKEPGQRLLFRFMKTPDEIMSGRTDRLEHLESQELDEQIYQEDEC

Take ACTGCC: the binding signal is 1.4 fold enrichment (6-mer frequency, TF over GST control) in the assay with ERF; 1.46 fold enrichment (6-mer frequency, TF over GST control) with ETV3L; 1.29 fold enrichment (6-mer frequency, TF over GST control) with ETS2; 1.46 fold enrichment (6-mer frequency, TF over GST control) in the assay with SPDEF; 1.34 fold enrichment (6-mer frequency, TF over GST control) with ETV7; 1.43 fold enrichment (6-mer frequency, TF over GST control) with ELF5. Moreover, the binding signal in the assay with ETV3 is 1.46 fold enrichment (6-mer frequency, TF over GST control); with ETV6, 1.4 fold enrichment (6-mer frequency, TF over GST control).

For the sequence TGTCCG, the binding signal in the assay with ERF was 1.31 fold enrichment (6-mer frequency, TF over GST control); with ETV3L, 1.4 fold enrichment (6-mer frequency, TF over GST control); in the assay with ETS2, 1.52 fold enrichment (6-mer frequency, TF over GST control); in the assay with SPDEF, 1.8 fold enrichment (6-mer frequency, TF over GST control); with ETV7 it was 1.51 fold enrichment (6-mer frequency, TF over GST control); with ELF5, 1.62 fold enrichment (6-mer frequency, TF over GST control). Besides, the binding signal with ETV3 is 1.6 fold enrichment (6-mer frequency, TF over GST control); with ETV6 it was 1.55 fold enrichment (6-mer frequency, TF over GST control).

Consider GATATT, for which the binding signal is 1.05 fold enrichment (6-mer frequency, TF over GST control) with ERF; 1.12 fold enrichment (6-mer frequency, TF over GST control) in the assay with ETV3L; 1.13 fold enrichment (6-mer frequency, TF over GST control) with ETS2; 1.26 fold enrichment (6-mer frequency, TF over GST control) with SPDEF; 1.14 fold enrichment (6-mer frequency, TF over GST control) with ETV7; 1.25 fold enrichment (6-mer frequency, TF over GST control) with ELF5. In addition, the binding signal with ETV3 was 1.14 fold enrichment (6-mer frequency, TF over GST control); in the assay with ETV6, 1.17 fold enrichment (6-mer frequency, TF over GST control).

Turning to TACCCA, the binding signal in the assay with ERF was 1.18 fold enrichment (6-mer frequency, TF over GST control); with ETV3L, 1.06 fold enrichment (6-mer frequency, TF over GST control); with ETS2, 1.17 fold enrichment (6-mer frequency, TF over GST control); with SPDEF, 1.09 fold enrichment (6-mer frequency, TF over GST control); with ETV7, 1.07 fold enrichment (6-mer frequency, TF over GST control); in the assay with ELF5, 1.09 fold enrichment (6-mer frequency, TF over GST control). In addition, the binding signal in the assay with ETV3 was 1.06 fold enrichment (6-mer frequency, TF over GST control); in the assay with ETV6 it was 1 fold enrichment (6-mer frequency, TF over GST control).

For GCGTCC, the binding signal in the assay with ERF was 1.32 fold enrichment (6-mer frequency, TF over GST control); in the assay with ETV3L, 1.24 fold enrichment (6-mer frequency, TF over GST control); with ETS2 it was 1.18 fold enrichment (6-mer frequency, TF over GST control); in the assay with SPDEF, 1.56 fold enrichment (6-mer frequency, TF over GST control); with ETV7 it was 1.17 fold enrichment (6-mer frequency, TF over GST control); with ELF5 it was 1.25 fold enrichment (6-mer frequency, TF over GST control). Also, the binding signal with ETV3 is 1.24 fold enrichment (6-mer frequency, TF over GST control); in the assay with ETV6, 1.19 fold enrichment (6-mer frequency, TF over GST control).

Consider CGGAAG, for which the binding signal was 2.46 fold enrichment (6-mer frequency, TF over GST control) with ERF; 2.71 fold enrichment (6-mer frequency, TF over GST control) with ETV3L; 3.01 fold enrichment (6-mer frequency, TF over GST control) with ETS2; 3.02 fold enrichment (6-mer frequency, TF over GST control) with SPDEF; 2.8 fold enrichment (6-mer frequency, TF over GST control) with ETV7; 3.37 fold enrichment (6-mer frequency, TF over GST control) in the assay with ELF5. Also, the binding signal with ETV3 is 3.28 fold enrichment (6-mer frequency, TF over GST control); with ETV6 it was 3.4 fold enrichment (6-mer frequency, TF over GST control).

Turning to CACACT, the binding signal with ERF is 1.22 fold enrichment (6-mer frequency, TF over GST control); with ETV3L it was 1.12 fold enrichment (6-mer frequency, TF over GST control); with ETS2, 1.14 fold enrichment (6-mer frequency, TF over GST control); in the assay with SPDEF it was 1.13 fold enrichment (6-mer frequency, TF over GST control); in the assay with ETV7, 1.14 fold enrichment (6-mer frequency, TF over GST control); with ELF5, 1.18 fold enrichment (6-mer frequency, TF over GST control). The binding signal with ETV3 was 1.18 fold enrichment (6-mer frequency, TF over GST control); with ETV6, 1.15 fold enrichment (6-mer frequency, TF over GST control).

The record behind these values is publication PMC7862700, “An all-to-all approach to the identification of sequence-specific readers for epigenetic DNA modifications on cytosine”.
